Assay [1] is described as follows: TOX21_p53_BLA_p2_viability: Viability Assessment in the Tox21 HCT-116 p53 Agonism Beta-lactamase Assay, Phase 2 (AID 2283591).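 Also: compound exposure lasted 16 h at 37 °C; actives lower the ATP signal meaning cytotoxicity.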 In a few lines: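 Cytotoxicity readout: CellTiter-Glo ATP luminescence, 30 min at room temperature, after the beta-lactamase read. Cells were HCT116 exposed 16 h at 37C to compounds pin-transferred at 217-fold dilution from DMSO stocks.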

Assay [2] addresses Cellular tumor antigen p53 (Homo sapiens) (UniProt P04637). Put plainly: TOX21_p53_BLA_p2_ratio: Tox21 HCT-116 p53 Agonism Beta-lactamase Assay, Ratio, Phase 2 (AID 2283592). A digest of the protocol:
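Cleaved-to-uncleaved substrate ratio (460 vs 530 nm) measured in HCT116 cells with an inducible beta-lactamase reporter linked to p53 activity. Compounds incubated 16 h at 37C before 2 h room-temperature CCF4-AM loading.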

Assay [3] shares this target. Put plainly: TOX21_p53_BLA_p3_ratio: Tox21 HCT-116 p53 Agonism Beta-lactamase Assay, Ratio, Phase 3 (AID 2283596). In a few lines: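 Cells were seeded at 4000/well, rested 5 h at 37C, then dosed with DMSO compound solutions (217-fold dilution) for 16 h. CCF4-AM substrate was loaded for 2 h at room temperature, and the 460/530 nm emission ratio was fitted for gain of signal versus DMSO.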

The nature of assay [4]: TOX21_p53_BLA_p4_viability: Viability Assessment in the Tox21 HCT-116 p53 Agonism Beta-lactamase Assay, Phase 4 (AID 2283597).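 Also: hits lower the luminescence signal meaning cytotoxicity.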 In a few lines: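 Viability is taken as cellular ATP: after 16 h compound exposure of HCT116 cells and a 2 h room-temperature CCF4-AM substrate step, CellTiter-Glo reagent is added and luminescence is measured 30 min later.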
Assay [5] has as its target Cellular tumor antigen p53 (Homo sapiens) (UniProt P04637). Put plainly: TOX21_p53_BLA_p5_ratio: Tox21 HCT-116 p53 Agonism Beta-lactamase Assay, Ratio, Phase 5 (AID 2283599). In a few lines: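 Beta-lactamase reporter ratio (blue 460 nm over green 530 nm, 405 nm excitation) after 2 h CCF4-AM loading, in HCT-116 cells exposed 16 h at 37 C to compounds pinned at 217-fold dilution. Increases relative to DMSO baseline scored.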

Assay [6] is described as follows: TOX21_p53_BLA_p5_viability: Viability Assessment in the Tox21 HCT-116 p53 Agonism Beta-lactamase Assay, Phase 5 (AID 2283600). In a few lines:
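Viability is taken from cellular ATP content, measured by luciferase luminescence in the same wells after the beta-lactamase ratio read. Cells are seeded at 4000 per well and exposed to DMSO-dissolved compounds, diluted 217-fold, for 16 h.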

Assay [7] has as its target Cellular tumor antigen p53 (Homo sapiens) (UniProt P04637). Put plainly: TOX21_p53_BLA_p4_ratio: Tox21 HCT-116 p53 Agonism Beta-lactamase Assay, Ratio, Phase 4 (AID 2283601). A digest of the protocol: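 Signal is the blue/green (460nm/530nm) ratio of cleaved versus uncleaved CCF4-AM substrate, read after 2 h substrate loading. Cells were HCT116 carrying the p53-responsive beta-lactamase reporter, dosed 16 h at 37C, 5% CO2; CellTiter-Glo measured in parallel.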

Assay [8] is described as follows: TOX21_p53_BLA_p3_viability: Viability Assessment in the Tox21 HCT-116 p53 Agonism Beta-lactamase Assay, Phase 3 (AID 2283593).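 Also: cells exposed to compound for 16 h before reading.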 In a few lines: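 Cellular ATP was quantified by CellTiter-Glo luminescence, read after 30 min at room temperature. Beforehand, HCT116 cells (4000/well) received compound 5 h post-seeding, 217-fold diluted from DMSO, then incubated 16 h at 37C.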

This is an account of results in PubChem BioAssay (EPA / NIEHS).

For orientation: AC50 means the midpoint of the concentration-response curve, whichever way the signal moves.

Each structure is given as a SMILES string. Inconclusive results are not listed. Calls of active or inactive are those of the source. The calls were made as follows: active = hit-call score of the fitted dose curve at least 0.9, where 1 is the maximum; inconclusive = response in the unintended direction; inactive = score below 0.9.

Chain of Cellular tumor antigen p53 (Homo sapiens) (P04637 whole entry, looked up): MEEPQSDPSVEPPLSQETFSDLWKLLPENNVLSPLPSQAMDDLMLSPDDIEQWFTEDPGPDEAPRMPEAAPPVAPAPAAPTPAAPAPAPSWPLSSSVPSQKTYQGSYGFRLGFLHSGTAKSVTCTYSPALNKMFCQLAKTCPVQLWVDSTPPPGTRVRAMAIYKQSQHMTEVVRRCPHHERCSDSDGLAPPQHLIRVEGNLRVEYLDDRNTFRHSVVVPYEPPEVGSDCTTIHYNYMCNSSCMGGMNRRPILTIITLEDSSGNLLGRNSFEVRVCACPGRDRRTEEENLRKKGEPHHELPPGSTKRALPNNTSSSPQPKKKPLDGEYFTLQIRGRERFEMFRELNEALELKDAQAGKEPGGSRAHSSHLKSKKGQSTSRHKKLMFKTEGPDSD

Take `CN1CCc2cc(Cl)c(O)cc2[C@H]2c3ccccc3CC[C@@H]21`: the molecule was called inactive in assay [1], in assay [2], in assay [3], in assay [4], in assay [5] and in assay [6].

Consider `CNC(=O)Oc1cc(C)cc(C(C)C)c1`, for which the result in assay [1], in assay [2], in assay [3], in assay [4], in assay [5] and in assay [6] was inactive. Besides, the outcome in assay [7] was inactive.

Regarding `Cc1cc(C)c(C(=O)P(=O)(C(=O)c2c(C)cc(C)cc2C)c2ccccc2)c(C)c1`, the molecule was called inactive in assay [1], in assay [2], in assay [8], in assay [5] and in assay [7].

As to `C#C[C@]1(O)C=C[C@H]2[C@@H]3CCC4=CC(=O)CC[C@@H]4[C@H]3CC[C@@]21CC`, the call in assay [1], in assay [2], in assay [3], in assay [4], in assay [5] and in assay [7] was inactive.

`COc1cc(C[C@H](C)N)c(OC)cc1Br`: the call in assay [1], in assay [2], in assay [8], in assay [5] and in assay [7] was inactive.

Regarding `OCC(Br)CBr` (stereo not given), the molecule was called inactive in assay [1], in assay [2], in assay [3], in assay [4], in assay [5] and in assay [6]. Also, the result in assay [7] was inactive.

Take `S=C=S`: the molecule was called inactive in assay [1], in assay [2], in assay [3], in assay [4], in assay [5] and in assay [6]. For the same molecule, the result in assay [7] was inactive.

For `CC(=O)C1CCOC1=O` (stereo not given), the molecule was called inactive in assay [1], in assay [2], in assay [3], in assay [5], in assay [6] and in assay [7].

With `CC[C@@H](CO)NC(=O)[C@@H]1C=C2c3cccc4[nH]cc(c34)C[C@H]2N(C)C1`, the call in assay [1], in assay [2], in assay [3], in assay [4], in assay [6] and in assay [7] was inactive.

As to `CNP(=O)(OC)Oc1ccc(C(C)(C)C)cc1Cl` (stereo not given), the result in assay [1], in assay [2], in assay [3], in assay [5], in assay [6] and in assay [7] was inactive.

Turning to `C[C@]12C=CC(=O)C=C1CC[C@@H]1[C@@H]2CC[C@]2(C)OC(=O)CC[C@@H]12`, the molecule was called inactive in assay [1], in assay [2], in assay [3], in assay [5], in assay [6] and in assay [7].

As for `ClCc1ccc(Cl)cc1Cl`, the molecule was classed as inactive in assay [1], in assay [2], in assay [3], in assay [5] and in assay [6].

Turning to `CC(C)(C)NC[C@H](O)c1ccc(O)cc1Cl`, the outcome in assay [1], in assay [2] and in assay [4] was inactive.

For `COC(=O)C(Br)CBr` (stereo not given), the molecule was classed as inactive in assay [1], in assay [2], in assay [5] and in assay [7]. For the same molecule, the AC50 in assay [3] is 48 µM (active).

On to `COP(=S)(OC)Oc1ccc([N+](=O)[O-])cc1Cl`, for which the call in assay [1], in assay [2], in assay [3], in assay [4], in assay [6] and in assay [7] was inactive.

On to `CCN(CC)Cc1nccn1-c1ccc([N+](=O)[O-])cc1C(=O)c1ccccc1Cl`, for which the outcome in assay [1], in assay [2], in assay [4] and in assay [5] was inactive.
